The text below walks through data of PubChem BioAssay (NCATS).

Structures are written as SMILES. Values joined by “and” are separate entries in the source; they are usually repeats but may differ in a detail not shown here. Equal values may be shown once. Inconclusive results are not listed. Values without a mark were called inactive. Active and inactive are the calls of the source. Calls come from the whole dose curve; as a rule, active = well fitted curve in the direction sought with a large enough effect; inconclusive = small, poorly fitted or top-dose-only effect, or another doubt; inactive = no such curve, though single readings can be large or run the other way.
% is set by controls: 0 for no effect and ±100 for the full control effect; potency is the fitted concentration of half-maximal effect.

A short description of the experiment: qHTS Assay for Identifying Gametocytocidal Compounds (AID 743244).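 For max response: actives lower the fluorescent signal which means gametocytes are killed.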 As to conditions: P. falciparum 3D7 stage III-V gametocytes, alamarBlue, 72 h; max response: stronger effect = lower value. An excerpt: Malaria cases and deaths have dropped 50% in 29 countries since 2000 due to the combined effects of long-lasting insecticidal bednets, indoor residual spraying, and artemisinin-based combination therapies (ACTs). This success has raised hopes for malaria eradication and consequently stimulated interest in developing new reagents that block gametocyte transmission such as novel and safe gametocytocidal drugs. However, previous drug development efforts have focused primarily on the asexual parasites that cause symptoms, but not malaria transmission. Consequently, patients can remain infectious for weeks after the clearance of asexual parasites and clinical symptoms. To be transmitted from person to person via a mosquito, the parasites must switch from asexual to sexual development and produce male and female gametocytes. Malaria gametocytes consist of five stages (I, II, III, IV and V). The late stage gametocytes (III, IV and V) are difficult to be cultured in vitro and the long lifespan of mature gametocytes allows them being transmitted from host to mosquitoes unless they are completely eliminated by gametocytocidal agents. To identify gametocytocidal compounds which are capable of killing late stage P. falciparum gametocytes, a high throughput gametocyte viability assay was employed. This assay uses oxidoreduction indicator, alamarBlue, as a general measure of metabolic activity of gametocytes. Within live cells, the nonfluorescent resazurin is reduced to resorufin, a bright red fluorescence dye. Fluorescence decreases upon treatment of gametocytocidal compounds. P. falciparum gametocyte (3D7 strain) was used in this study.
The 1536-well gametocycidal viability assay was based on the previous method of Tanaka et al. Stage III-V gametocytes were tested against three compound libraries, including 4265 compounds from NCGC pharmaceutical collection, 400 from Malaria Box library, and 550 from an internal collection of kinase inhibitors. Briefly, 2.5 ul/well incomplete medium was dispensed into each well of 1,536-well plates using the Multidrop Combi followed by 23 nl compound transferring using the NX-TR Pintool (WAKO Scientific Solutions, San Diego, CA). Then, 2.5 ul/well of gametocytes was dispensed with a seeding density of 20,000 cells/well using the Multidrop Combi. The assay plates were incubated for 72 h at 37C with 5% CO2. After addition of 5 ul/well of 2X AlamarBlue dye (Life Technologies, cat. no. DAL1100), the plates were incubated for 24 h at 37C with 5% CO2 and then were read in a fluorescence detection mode (Ex = 525 nm, Em = 598 nm) on a ViewLux plate reader (PerkinElmer).
(In qHTS, concentration-response curves come from the screen itself.)
Turning to `CN1C2CCC1CC(OC(c1ccccc1)c1ccccc1N)C2` (stereo not given), the max response was 17.7%. Same read-out and setting: for `O=C(OCCN1CCCCC1)C(O)(c1ccccc1)c1ccccc1` the value was 6.84%. The same measure, in the same setting: to `CN[C@H]1C[C@@H](N)[C@H](O)[C@@H](O[C@@H]2O[C@H](CO)[C@H](O)[C@@H]3OC4(O[C@H]23)O[C@H](C(N)CO)[C@H](O)[C@H](O)[C@H]4O)[C@@H]1O` (stereo not given in full) belongs -0.708% and -7.43%; to `O=C1CC[C@@]2(O)C3Cc4ccc(O)c5c4C2(CCN3CC2CC2)[C@H]1O5` (stereo not given in full), 16.9%.

In the case of `C/C(=C\c1csc(C)n1)[C@@H]1C[C@@H]2O[C@]2(C)CCC[C@H](C)[C@H](O)[C@@H](C)C(=O)C(C)(C)[C@@H](O)CC(=O)O1`, the max response was 12.6%. In the case of `CC(=O)OC1CN2CCC1CC2` (stereo not given), the max response was -0.102%.

`COC([CH2][Hg])CNC(=O)c1ccccc1OCC(=O)O` (stereo not given): the max response was 2.8%. For the compound `CC12NC(Cc3ccccc31)c1ccccc12` (stereo not given), the max response is 3.88%. Consider `C[C@H](Cc1ccc2c(c1)OC(C(=O)O)(C(=O)O)O2)NC[C@H](O)c1cccc(Cl)c1`, for which the max response is 13.1%.

Turning to `O=C1CN(O)C(c2ccccc2)=c2cc(Cl)ccc2=N1`, the max response is 0.268%.

Turning to `CCCN(CCC)CCc1ccc(O)c(O)c1`, the max response is 12.9%.

As to `CC1(C)[C@H](C=C(Cl)Cl)[C@H]1C(=O)OCc1c(F)c(F)cc(F)c1F`, the max response was 0.31%. Consider `C[C@H](N)CN1CCc2ccc(Br)cc21`, for which the Potency was 7.43 µM (active). With `CCOC(=O)/C=C(C)/C=C/C[C@@H](C)CCCC(C)C`, the max response was 10.1%. As to `CC1(C(=O)O)C2CCC(O2)C1(C)C(=O)O` (stereo not given), the max response is -9.57%. Same read-out and setting: to `COc1ccc2c(c1)C13CCCCC1C(C2)N(C)CC3` (stereo not given) belongs 9.94%; to `O=C(O)C(Cl)(Cl)Cl`, 5.93%; to `C[N+](C)(C)CC#CCOC(=O)Nc1cccc(Cl)c1`, 12.7%. As for `C[C@@H](CO)NC(=O)[C@@H]1C=C2c3cccc4[nH]cc(c34)C[C@H]2N(C)C1`, the max response was -6.08%. Consider `CC(=O)[C@H]1CC[C@H]2[C@@H]3CC[C@@H]4C[C@H](O)CC[C@]4(C)[C@H]3CC[C@]12C`, for which the max response was -3.94%. In the case of `C[N+]1([O-])[C@@H]2CC(OC(=O)[C@H](CO)c3ccccc3)C[C@H]1[C@@H]1O[C@@H]12` (stereo not given in full), the max response is 4.15% and -13.5%. Still for that read-out and setting: to `CCC1(c2ccccc2)C(=O)NC(=O)NC1=O` belongs 6%. The same measure, in the same setting: for `OC[C@@H](O)[C@H]1O[C@@H]2O[C@H](C(Cl)(Cl)Cl)O[C@@H]2[C@H]1O` the value was 13.7%; for `CC(C)CCC(=O)O[C@H]1CC[C@H]2[C@@H]3CCC4=CC(=O)CC[C@]4(C)[C@H]3CC[C@]12C`, 13.7%. Consider `COc1ccc(CNC(=O)/C=C/c2ccc3[nH]cc(CCN(C)C)c3c2)cc1`, for which the max response is -2.88%. The same measure, in the same setting: to `O=C(CS(=O)C(c1ccccc1)c1ccccc1)NO` (stereo not given) belongs -0.968%; to `CCCN1CCC[C@@H](c2cccc(O)c2)C1`, 21.7%. The same measure, in the same setting: to `CCOP(=O)(OCC)O/C(=C/Cl)c1ccc(Cl)cc1Cl` belongs -0.665%.

With `Cn1sc(Cl)cc1=O`, the max response is 0.945%. For `NCC(CP(=O)(O)O)c1ccc(Cl)cc1` (stereo not given), the max response was 18.6%.

For `Clc1ccc(N2CC3CCC(C2)N3)nn1`, the max response was 23.5%.

`CN(C)[C@H](Cc1ccccc1)c1ccccc1`: the max response is -4.16%.

As for `CCCC(=O)OC(C(Cl)(Cl)Cl)P(=O)(OC)OC` (stereo not given), the max response was -0.455%. Same read-out and setting: to `O=C(CCl)c1ccc(Oc2ccc(C(=O)CCl)cc2)cc1` belongs 0.618%; to `NCC(O)c1cccc(O)c1` (stereo not given), 13.2%; to `CCNC(=O)[C@H]1O[C@@H](n2cnc3c(N)ncnc32)[C@H](O)[C@@H]1O`, -1.58%. For `CC(=O)OO`, the max response was -9.86%. For the compound `C[N+]1(C)CCc2cc3c(cc2[C@H]1[C@@H]1OC(=O)c2c1ccc1c2OCO1)OCO3`, the max response was 19.2%. On the same count and under the same terms, to `C#CCN1CC(=O)N(COC(=O)C2C(C=C(C)C)C2(C)C)C1=O` (stereo not given) belongs 21.2%; to `c1csc(C2(N3CCCCC3)CCCCC2)c1`, -3.82%.
